MITF inh – blocks human microphthalmia-associated transcription factor | AlphaScreen MITF homodimerization, bead proximity signal | inhibition, % at 2.6 µM | 0.91% of 650,000 active | O75030; in the data active means inhibition above about 50%
Target sequence (O75030 whole entry, looked up): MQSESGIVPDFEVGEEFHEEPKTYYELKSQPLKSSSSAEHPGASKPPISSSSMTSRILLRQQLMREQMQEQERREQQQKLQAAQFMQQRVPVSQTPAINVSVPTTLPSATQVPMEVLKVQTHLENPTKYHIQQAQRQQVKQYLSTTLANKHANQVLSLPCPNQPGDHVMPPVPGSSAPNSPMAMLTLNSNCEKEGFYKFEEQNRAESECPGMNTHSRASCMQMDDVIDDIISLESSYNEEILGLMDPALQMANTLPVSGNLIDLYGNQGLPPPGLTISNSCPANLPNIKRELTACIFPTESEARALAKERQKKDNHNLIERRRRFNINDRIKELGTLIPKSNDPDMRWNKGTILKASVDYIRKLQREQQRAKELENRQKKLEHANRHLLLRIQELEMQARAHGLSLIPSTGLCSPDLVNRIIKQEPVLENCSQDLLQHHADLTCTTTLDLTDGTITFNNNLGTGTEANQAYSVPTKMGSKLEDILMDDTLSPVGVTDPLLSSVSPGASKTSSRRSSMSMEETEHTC
GPR151 activ – human GPR151 activation | PathHunter beta-arrestin GPR151 cells, luminescence | activation, % at 11.2 µM | 1% of 650,000 active | AID 1508602; in the data active means activation above about 4.9%
FBW7 act – activators of human E3 ligase FBW7 | Q969H0 | 0.13% of 650,000 active | AlphaScreen FBW7–phospho-cyclin E peptide binding, activator screen | normalized activity (activation), % at 26.1 µM; in the data active means normalized activity above about 1.9%;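 further: purified mutant Fbw7 with reduced substrate affinity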
TEAD-YAP inh – TEAD-YAP interaction inhibition | HEK-TIYL cells, TEAD-Gal4/YAP UAS-luciferase luminescence | inhibition, % at 9.12 µM | 1.4% of 640,000 active; in the data active means inhibition above about 32%
Large screens that a line does not name were inactive. An excerpt weighted towards active compounds, which were near 3.5% of everything screened.

O=C1CCCN1CCCNc1nc(Nc2ccc(-n3ccnc3)cc2)nc2c1ncn2-c1ccccc1	TEAD-YAP inh 52
CCOC(=O)c1c(C)oc2ccc(NS(=O)(=O)c3ccc(OC)cc3)cc12	TEAD-YAP inh 42
Cc1ccnc(NC(c2cccs2)c2ccc3cccnc3c2O)c1 (stereo not given)	TEAD-YAP inh 52.0
CC(=O)Nc1nnc(SCC(=O)N2CCN(c3ccccc3)CC2)s1	none
Cc1c(C2C(C#N)=C(N)SC(N)=C2C#N)c(C)c([N+](=O)[O-])c(C)c1[N+](=O)[O-]	none
COc1ccc(CNC(=O)CCS(=O)(=O)c2ccc3c(c2)n(C)c(=O)c(=O)n3C)cc1	none
Cc1ccc(-c2csc(Nc3cccc(O)c3)n2)cc1	TEAD-YAP inh 74
O=C(Nc1ccc2oc(-c3cccc(F)c3)nc2c1)c1cc([N+](=O)[O-])ccc1Cl	TEAD-YAP inh 37
Oc1ccc(CCNc2nc(NCc3cccnc3)nc3c2ncn3-c2ccccc2)cc1	TEAD-YAP inh 54
COc1ccc(C(=O)Nc2cc(C)[nH]n2)c(OC)n1	none
O=C(OCC(=O)N1CCCC1)c1ccc(OC(F)(F)F)cc1	none
CC(=O)c1cccc(NC(=O)/C(=C/c2ccco2)NC(=O)c2ccco2)c1	none
CC(C)Oc1ccccc1/C=C1/SC(N2CCOCC2)=NC1=O	TEAD-YAP inh 45
C=CCNC(=S)NS(=O)(=O)c1ccc(C)cc1	none
O=C(Oc1cccc2ccccc12)N1CCN2C(=O)[C@@H]3CSCN3C(=O)[C@H]2C1	TEAD-YAP inh 35
CC(Oc1ccc2c(c1)OCO2)C(=O)NNC(=O)NC12CC3CC(CC(C3)C1)C2 (stereo not given)	none
COc1ccccc1-c1cc(C(=O)N/N=C\c2ccccc2)[nH]n1	none
Oc1ccc(C=Nc2ccccc2)c(O)c1O	MITF inh 85
CCOC(=O)c1ccc(NC(=O)c2cn(CCC#N)nc2-c2ccc(F)cc2)cc1	none
N#Cc1sc(NC(=O)c2ccc(Br)cc2)nc1Cl	TEAD-YAP inh 47
NC1=NC(=O)/C(=C\c2ccc(-c3cccc(C(=O)O)c3)o2)S1	MITF inh 58, TEAD-YAP inh 44
Clc1cccc(Nc2nc3nonc3nc2N2CCCCC2)c1	TEAD-YAP inh 43
O=C(/C=C/c1ccco1)OCCOC(=O)c1ccccc1	none
CCOC(=O)C1CCN(c2ccc3nncn3n2)CC1	none
Oc1ccc(Br)cc1/C=N\Nc1nc2ccccc2[nH]1	TEAD-YAP inh 65
CCc1ccc(C(=O)CC2(O)C(=O)N(C)c3ccc(Br)cc32)cc1 (stereo not given)	none
O=[N+]([O-])c1ccc(-c2nc(-c3ccccc3Cl)no2)cc1	none
COC(=O)C1=C(C)NC(=O)/C1=C\c1cc(C)n(-c2ccc(C)cc2)c1C	none
CC(=O)c1c(C)[nH]c(C(=O)N2CCN(c3cccc(Cl)c3)CC2)c1C	TEAD-YAP inh 52.2
COc1cc(Nc2nccn3c(-c4ccco4)cnc23)cc(OC)c1OC	TEAD-YAP inh 57
O=C(CNCCN1CCOCC1)Nc1ccc(N2CCCCCC2)cc1	none
CCCNc1nc(-c2cccc(C(C)=O)c2)nc2c1ncn2C1CCCCC1	none
CS(=O)(=O)Nc1cccc(-c2ccnc(Nc3ccccc3)n2)c1	TEAD-YAP inh 67.8
O=C1Nc2ccc(C(F)(F)F)cc2N2CCCC12 (stereo not given)	none
COc1cccc2c1OC(c1ccccc1Cl)N1N=C(c3ccc(C)o3)CC21 (stereo not given)	TEAD-YAP inh 43.7
Cn1cnc([N+](=O)[O-])c1S(=O)CC#N (stereo not given)	TEAD-YAP inh 56
CCCCOc1ccccc1/C=C1/SC(N2CCOCC2)=NC1=O	TEAD-YAP inh 41
CCC(c1nnnn1CCOC)N(Cc1cc2ccc(OC)cc2[nH]c1=O)C1CCCC1 (stereo not given)	TEAD-YAP inh 58
O=[N+]([O-])c1ccc(S(=O)(=O)N2CCN(Cc3ccccc3F)CC2)cc1	none
Clc1ccc(Nc2ncnc3c2cnn3-c2ccccc2)cc1	none
O=S(=O)(Nc1ccc(OCc2ccccc2)cc1)c1ccc(Br)cc1	none
NC(c1nc2ncc(-c3ccncc3)cc2[nH]1)c1ccc(F)cc1F (stereo not given)	FBW7 act 3.5
O=C(OCc1cccc(Cl)c1Cl)c1ccco1	none
CCCCCCCC(=O)Nc1ccc(C(=O)OCCC)cc1	none
COc1ccc(CCNc2nc(Nc3ccc4ncccc4c3)nc3nc[nH]c23)cc1	TEAD-YAP inh 50
FC(F)(F)c1ccccc1CN1CCC(N2CCCCC2)CC1	none
O=C(N/N=C/c1cccnc1)C12CC3CC(CC(C3)C1)C2	none
Nc1c(C(=O)Nc2ccc(Oc3ccccc3)cc2)sc2nc3c(cc12)C(=O)CCC3	TEAD-YAP inh 37
COc1nn(C)cc1C(=O)N1CCCC(C(=O)N2CCN(c3cccc(Cl)c3)CC2)C1 (stereo not given)	TEAD-YAP inh 42
NC(=O)c1ccc(Nc2nccc(-c3cccc(Nc4ccccc4)c3)n2)cc1	TEAD-YAP inh 45.9
Cc1ccccc1C(=O)OCc1ccc([N+](=O)[O-])cc1	none
O=C(COc1ccc(Cl)cc1)Nc1cc(C(F)(F)F)ccc1Cl	none
CCOc1ccc(-c2n[nH]c3c2C(c2ccccc2)NC3=O)cc1 (stereo not given)	none
CC(C)n1cnc2c(NCc3nc4ccccc4[nH]3)nc(Nc3ccc(C(F)(F)F)cc3)nc21	TEAD-YAP inh 55.8
Cc1ccc(Cn2ccn(-c3cccc(Cl)c3)c(=O)c2=O)cc1	none
COc1cc(Nc2nccn3c(-c4cccc(C(C)=O)c4)cnc23)cc(OC)c1OC	TEAD-YAP inh 54
NC(=O)c1c(NC(=O)c2cc(Cl)sc2Cl)sc2c1CCCC2	none
Cc1ccc2nc(=S)n(C(=O)c3ccccc3F)n2c1	TEAD-YAP inh 62
C/C=C/C(=O)N1c2ccc(OC)cc2C(C)=CC1(C)C	none
CCCNc1nc(Nc2ccncn2)nc2nc[nH]c12	TEAD-YAP inh 35.8
COc1ccc(C(=O)N2CCN(C3=NS(=O)(=O)c4ccccc43)CC2)c(OC)c1	none
CCN(CC)c1ccc(C(=O)Nc2sc3c(c2C#N)CCCC3)cc1	none
O=S(=O)(NCc1cccnc1)c1ccc(Cc2ccc(S(=O)(=O)NCc3cccnc3)cc2)cc1	TEAD-YAP inh 51.5
CCSC1=NSC2=NC(=O)/C(=C\c3coc4ccccc4c3=O)C(=N)N12	none
Nc1cccc2c1C(=O)N(c1ccc3ccccc3c1)C2=O	FBW7 act 2.4
O=S(=O)(NCc1cn2ccsc2n1)c1ccc(Oc2ccccc2)cc1	TEAD-YAP inh 35
Cc1cc(NCc2ccc(F)cc2)n2cnnc2n1	none
CCCCCn1c(SCc2ccc(Cl)cc2)nc2cc(C(=O)NCC3CCCO3)ccc2c1=O (stereo not given)	none
OCC1CCCN1c1nc(NCCN2CCOCC2)c2ncn(-c3ccsc3)c2n1 (stereo not given)	TEAD-YAP inh 61
COc1cccc(N2C(=O)/C(=C\c3ccc(OC)cc3OC)C(=O)NC2=S)c1	none
Cc1nn(C(C)C(=O)NC2CCCCC2C)c(=O)c2cc3sccc3n12 (stereo not given)	none

Source: PubChem
